# Assay results taken from ChEMBL document CHEMBL4303122, “Identification of potential treatments for COVID-19 through artificial intelligence-enabled phenomic analysis of human cells infected with SARS-CoV-2” (2020).
# The full ranking holds about 1,600 compounds; the median of “Hit score” is about 0.13, and the highest 2% start at about 0.46. Shown is part of a subset that was picked to be rich in the highest values.
# System: SARS-CoV-2
# Experiment: Antiviral activity against SARS-CoV-2 (USA-WA1/2020 strain) measured by imaging in HRCE cells at MOI 0.4 after 96 hrs (reported as hit score from 0-1 for on-disease vs off-disease activity: scores >0.6 considered hits)
# Format: functional, Homo sapiens
row,Structure (SMILES),Hit score
1,CC(=O)[C@@]1(O)CC[C@H]2[C@@H]3CCC4=CC(=O)CCC4=C3[C@@H](c3ccc(N(C)C)cc3)C[C@@]21C [ULIPRISTAL],0.1448
2,O=C(Nc1c(Cl)cncc1Cl)c1ccc(OC(F)F)c(OCC2CC2)c1 [ROFLUMILAST],0.1334
3,CC(C)(C)NCC(O)COc1cc(Cl)ccc1Cl (stereo unspecified) [CLORANOLOL],0.4962
4,CC(=O)[C@@]1(O)CC[C@H]2[C@@H]3C[C@H](C)C4=CC(=O)CC[C@]4(C)[C@H]3CC[C@@]21C,0.2069
5,OCCOCCN1CCN(C(c2ccccc2)c2ccc(Cl)cc2)CC1 (stereo unspecified) [HYDROXYZINE],0.00308
6,O=C(Nc1cc(Cl)cc(Cl)c1O)c1c(O)c(Cl)cc(Cl)c1Cl [OXYCLOZANIDE],0.1882
7,O=C(O)c1ccc2c(c1)nc(Nc1cccc(Cl)c1)c1ccncc12 [SILMITASERTIB],0.7608
8,C[C@]12CC[C@H](O)CC1=CC[C@@H]1[C@@H]2CC[C@]2(C)C(c3cccnc3)=CC[C@@H]12 [ABIRATERONE],0.3975
9,Cc1ccc(NC(=O)C2(c3ccc4c(c3)OC(F)(F)O4)CC2)nc1-c1cccc(C(=O)O)c1 [LUMACAFTOR],0.04797
10,CCCCc1cc2ccccc2c(OCCN(C)C)n1 [DIMETHISOQUIN],0.1395
11,C[C@@H](O)[C@H]1C(=O)N2C(C(=O)O)=C([C@H]3CCCO3)S[C@H]12 [FAROPENEM],0.1823
12,COC(=O)c1ccc2c(c1)NC(=O)/C2=C(\Nc1ccc(N(C)C(=O)CN2CCN(C)CC2)cc1)c1ccccc1 [NINTEDANIB],0.1859
13,CS(=O)(=O)c1ccc(C(=O)Nc2ccc(Cl)c(-c3ccccn3)c2)c(Cl)c1 [VISMODEGIB],0.5244
14,CCCOC(C(=O)OC1CCN(C)CC1)(c1ccccc1)c1ccccc1.Cl,0.3138
15,C=CCc1ccccc1OCC(O)CNC(C)C (stereo unspecified) [ALPRENOLOL],0.3773
16,Cc1ccc2c(c1)[C@]13CCCC[C@@H]1[C@H](C2)N(C)CC3 [DIMEMORFAN],0.08461
17,C=CC[N+]1([C@H]2C[C@H]3[C@@H]4CC[C@H]5C[C@H](O)[C@@H](N6CCOCC6)C[C@]5(C)[C@H]4CC[C@]3(C)[C@H]2OC(C)=O)CCCC1 [ROCURONIUM],0.1086
18,C[C@H]1c2cccc(O)c2C(=O)C2=C(O)[C@]3(O)C(=O)C(C(N)=O)=C(O)[C@@H](N(C)C)[C@@H]3[C@@H](O)[C@@H]21.O [DOXYCYCLINE],-0.02175
19,Cc1ccc(/C=C2\CNC/C(=C\c3ccc(C)cc3)C2=O)cc1.Cl,0.05741
20,COc1ccc2c(c1)c(CC(=O)OCC(C(=O)O)c1ccccc1)c(C)n2C(=O)c1ccc(Cl)cc1 (stereo unspecified),0.05914
21,O=C(O)COCCN1CCN([C@H](c2ccccc2)c2ccc(Cl)cc2)CC1 [LEVOCETIRIZINE],-0.05445

row,Structure (SMILES),Hit score
1,C#C[C@]1(O)CC[C@H]2[C@@H]3CCC4=Cc5oncc5C[C@]4(C)[C@H]3CC[C@@]21C [DANAZOL],0.2899
2,Cl.OC[C@H]1NC[C@@H](O)[C@@H](O)[C@@H]1O,0.1457
3,Cl.OC(CNCC(O)C1CCc2cc(F)ccc2O1)C1CCc2cc(F)ccc2O1 (stereo unspecified) [NEBIVOLOL HYDROCHLORIDE],0.4783
4,CC(C)OC(=O)[C@H](C)N[P@@](=O)(OC[C@H]1O[C@@H](n2ccc(=O)[nH]c2=O)[C@](C)(F)[C@@H]1O)Oc1ccccc1,0.2594
5,COc1cccc(N2CCN(C3=Nc4c(F)cccc4[C@H](CC(=O)O)N3c3cc(C(F)(F)F)ccc3OC)CC2)c1 [LETERMOVIR],0.3651
6,CCCCCCCCCCCC(=O)OCC(O)CO (stereo unspecified) [GLYCEROL MONOLAURATE],0.1728
7,COc1ccc(-c2cc(=O)c3c(O)c(OC)c(O)cc3o2)cc1OC [EUPATILIN],0.2352
8,CC(C)COc1ccc(CNC(=O)N(Cc2ccc(F)cc2)C2CCN(C)CC2)cc1 [PIMAVANSERIN],-0.09171
9,CC(C)(C)NCC(O)c1ccccc1Cl (stereo unspecified) [TULOBUTEROL],-0.01366
10,CC(C)NCC(O)COc1ccc(COCCOC(C)C)cc1 (stereo not drawn) [BISOPROLOL],0.1972
11,COC(=O)N[C@H](C(=O)N1CCC[C@H]1c1nc(-c2ccc3c(c2)O[C@@H](c2ccccc2)n2c-3cc3cc(-c4c[nH]c([C@@H]5CCCN5C(=O)[C@@H](NC(=O)OC)C(C)C)n4)ccc32)c[nH]1)C(C)C [ELBASVIR],-0.03781
12,CC1(C)C(/C=C/C=C/C=C/C=C2\N(CCCCS(=O)(=O)[O-])c3ccc4ccccc4c3C2(C)C)=[N+](CCCCS(=O)(=O)[O-])c2ccc3ccccc3c21.[Na+] [INDOCYANINE GREEN],0.2338
13,C[N+]1(CC2CC2)[C@@H]2C[C@@H](OC(=O)[C@H](CO)c3ccccc3)C[C@H]1[C@@H]1O[C@@H]12 (stereo partly specified) [CIMETROPIUM],0.08586
14,CC(=O)O[C@]1(C(C)=O)CC[C@H]2[C@@H]3C=C(C)C4=CC(=O)CC[C@@H]4[C@H]3CC[C@@]21C [NOMEGESTROL ACETATE],0.2782
15,COc1ccc(C(=O)N2CCN(c3ccc4c(c3)CCC(=O)N4)CC2)cc1OC [VESNARINONE],0.09463
16,OC[C@H]1O[C@@](CO)(O[C@H]2O[C@H](CO)[C@@H](O)[C@H](O)[C@H]2O)[C@@H](O)[C@@H]1O [SUCROSE],0.09545
17,CCCCC(F)(F)[C@@]1(O)CC[C@H]2[C@@H](CC(=O)[C@@H]2CCCCCCC(=O)O)O1 [LUBIPROSTONE],0.08446
18,O=[N+]([O-])/N=C1\NCCN1Cc1ccc(Cl)nc1 [IMIDACLOPRID],0.158
19,O=C(O)c1ccccc1C(=O)Nc1ccc(S(=O)(=O)Nc2nccs2)cc1 [PHTHALYLSULFATHIAZOLE],0.0541
20,C=C1[C@H](CO)[C@@H](O)C[C@@H]1n1cnc2c(=O)[nH]c(N)nc21.O,0.1346
